Test results taken from PubChem BioAssay (NCATS).
Several values for one entry are separate records, joined by “and”; a condition that tells them apart may be missing. Equal values may be shown once. Results filed as inconclusive are left out. Where a call stands in place of a potency, no number is given. Activity calls are given as the source filed them. Unless noted, calls follow the shape of the dose curve; as a rule, active = well fitted curve in the direction sought with a large enough effect; inconclusive = small, poorly fitted or top-dose-only effect, or another doubt; inactive = no such curve, though single readings can be large; an effect the other way counts as inactive or inconclusive.

How the values were obtained:
[1] = molecular target: Alpha-galactosidase (Coffea arabica) (UniProt Q42656); assay: Counterscreen for Glucocerebrosidase Inhibitors: qHTS Assay for Coffee Bean alpha-Galactosidase at pH 5.9 (AID 998)
Alpha-galactosidase (Coffea arabica), sequence (Q42656 whole entry, looked up): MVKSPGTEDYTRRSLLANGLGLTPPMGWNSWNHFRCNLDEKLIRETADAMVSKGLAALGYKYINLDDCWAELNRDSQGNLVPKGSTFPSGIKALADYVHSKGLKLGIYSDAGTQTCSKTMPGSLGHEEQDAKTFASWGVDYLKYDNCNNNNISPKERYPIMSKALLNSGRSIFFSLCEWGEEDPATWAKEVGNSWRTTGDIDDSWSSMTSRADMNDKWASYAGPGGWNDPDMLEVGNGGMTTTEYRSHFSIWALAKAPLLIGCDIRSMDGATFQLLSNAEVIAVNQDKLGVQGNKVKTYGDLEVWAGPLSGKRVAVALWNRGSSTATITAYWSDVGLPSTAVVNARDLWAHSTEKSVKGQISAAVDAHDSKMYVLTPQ
Method in brief: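 Compounds were titrated from 0.7 nM to 77 uM against green coffee bean alpha-galactosidase (2 nM) using 80 uM fluorogenic 4-methylumbelliferyl substrate. After 20 min at room temperature, reactions were stopped at pH 10 and read by fluorescence.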

[2] = qHTS Assay for Lipid Storage Modulators (AID 1519; calls by dose curve); conditions: Drosophila S3 cells, BODIPY lipid droplet/cell ratio, laser cytometry, cells loaded with oleic acid
Method in brief: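 Cells seeded at 5,000 per well were treated with compounds over a concentration series and loaded with oleic acid (400 uM, as added). Lipid droplet fluorescence (488 nm excitation, 500-530 nm channel) was read by laser-scanning cytometry and normalized to 20 uM Triacsin C.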

[3] = Counterscreen for APE1 Inhibitors: Fluorescent Dye Displacement Validation Assay (AID 1707)
Method in brief: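 Thiazole Orange (250 nM) bound to 50 nM TAMRA-labelled dsDNA with tetrahydrofuran abasic site; displacement by DNA-binding compounds lowers fluorescence. Buffer 50 mM Tris-HCl pH 7.5, 50 mM NaCl, 2 mM MgCl2, 0.01% Tween-20; endpoint read at 480/540 nm.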

[4] = Cell Viability - LYMP2-024 (AID 988); also: nearly all actives have a fitted effect of over 60% in size
Method in brief: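 Human lymphoblastoid LYMP2-024 cells (2500/well) rested 5 hr, then treated with compound for 24 hr at 37 C in complete medium. Viability was measured as intracellular ATP by CellTiter-Glo luminescence. AC50 values came from Hill-equation fits.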

[5] = Cell Viability - LYMP2-026 (AID 989); also: nearly all actives have a fitted effect of over 50% in size
Method in brief: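 Human lymphoblastoid LYMP2-026 cells, 2500/well, exposed to compound 24 h at 37 C in complete medium. Viability as intracellular ATP by CellTiter-Glo luminescence; AC50 from Hill fits of qHTS concentration-response.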

[6] = Cell Viability - LYMP1-002 - Assay at 24 hr (AID 993)
Method in brief: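 Human lymphoblastoid LYMP1-002 cells (2500/well) treated 24 h at 37 °C; viability as intracellular ATP by CellTiter-Glo luminescence. Tetraoctylammonium bromide as positive control; AC50 from Hill-equation fits of qHTS concentration-response.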

[7] = Cell Viability - LYMP1-002 - Assay at 40 hr (AID 994); also: nearly all actives have a fitted effect of over 60% in size; also: potency is read from the fitted curve at half-maximal effect
Method in brief: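 LYMP1-002 human lymphoblastoid cells (2500/well, complete medium) were treated with compounds for 40 hr at 37 C. Intracellular ATP was measured by CellTiter-Glo luminescence, and AC50 values came from Hill-equation fits of concentration-response data; tetraoctylammonium bromide was the positive control.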

[8] = molecular target: Alpha-galactosidase A (Homo sapiens) (UniProt P06280); assay: Counterscreen for Glucocerebrosidase Inhibitors: qHTS Assay for Human alpha-Galactosidase at pH 4.5 (AID 992)
Alpha-galactosidase A (Homo sapiens), sequence (P06280 whole entry, looked up): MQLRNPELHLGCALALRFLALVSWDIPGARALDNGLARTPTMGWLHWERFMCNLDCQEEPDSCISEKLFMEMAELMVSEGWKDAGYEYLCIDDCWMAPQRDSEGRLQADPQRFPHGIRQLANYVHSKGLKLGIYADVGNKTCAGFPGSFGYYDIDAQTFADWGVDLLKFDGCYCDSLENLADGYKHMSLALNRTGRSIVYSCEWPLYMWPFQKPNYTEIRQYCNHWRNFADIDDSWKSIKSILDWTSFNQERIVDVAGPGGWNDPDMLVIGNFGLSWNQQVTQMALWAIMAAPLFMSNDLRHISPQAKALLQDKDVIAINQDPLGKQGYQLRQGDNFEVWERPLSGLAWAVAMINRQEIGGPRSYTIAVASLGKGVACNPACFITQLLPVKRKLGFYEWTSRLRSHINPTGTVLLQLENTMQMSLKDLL
Method in brief: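 Human enzyme (2 nM) with 80 uM 4-methylumbelliferyl alpha-D-galactopyranoside in 50 mM citric acid, 0.005% Tween-20, pH 4.5, 20 min at room temperature. Compounds 0.7 nM–77 uM; fluorescence Ex 365/Em 440 after pH 10 stop; AC50 from Hill fits.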

[9] = molecular target: alpha-glucosidase (Oryza sativa, rice) (UniProt Q653V4); assay: Counterscreen for Glucocerebrosidase Inhibitors: qHTS Assay for Rice alpha-Glucosidase at pH 5.0 (AID 997)
Method in brief: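 Rice alpha-glucosidase (4 nM final) with 400 uM 4-methylumbelliferyl-alpha-D-glucopyranoside in citrate buffer pH 5.0, 20 min at room temperature, stopped at pH 10; fluorescence 365/440 nm, compounds 0.7 nM–77 uM, AC50 from Hill fits.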

[10] = molecular target: DNA repair nuclease/redox regulator APEX1 (Homo sapiens) (UniProt P27695); assay: qHTS Validation Assay for Inhibitors of the Human Apurinic/apyrimidinic Endonuclease 1 (APE1) (AID 1705;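 also: TAMRA fluorescence gain over two minutes as APE1 cuts a quenched THF abasic duplex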)
DNA repair nuclease/redox regulator APEX1 (Homo sapiens), sequence (P27695 whole entry, looked up): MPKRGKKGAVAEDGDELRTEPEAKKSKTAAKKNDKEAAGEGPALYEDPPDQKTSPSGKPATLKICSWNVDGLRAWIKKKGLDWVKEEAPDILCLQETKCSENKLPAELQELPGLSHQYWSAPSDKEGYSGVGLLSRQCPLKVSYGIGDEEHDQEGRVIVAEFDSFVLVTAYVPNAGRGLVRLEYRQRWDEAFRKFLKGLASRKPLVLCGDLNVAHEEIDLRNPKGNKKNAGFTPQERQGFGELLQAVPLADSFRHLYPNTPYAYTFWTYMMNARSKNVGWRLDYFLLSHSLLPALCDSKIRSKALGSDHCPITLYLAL
Method in brief: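 qHTS, 1536-well. APE1 + cpd 15 min RT → 50 nM TAMRA/BHQ-2 THF-abasic dsDNA substrate → kinetic fluorescence, 3 reads/60 s; delta(read3−read1) = reaction progress. No-enzyme buffer = negative control.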

[11] = molecular target: Endonuclease 4 (Escherichia coli (strain K12)) (UniProt P0A6C1); assay: Counterscreen for APE1 Inhibitors: qHTS Validation Assay for Inhibitors of Endonuclease IV (AID 1708)
Method in brief: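 qHTS concentration-response format; LOPAC1280 tested under APE1-screen conditions. 2 nM enzyme, 15 min compound preincubation at RT, then 50 nM TAMRA/BHQ-2 abasic substrate; kinetic fluorescence read, three reads at 60 s intervals.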

[12] = qHTS for differential inhibitors of proliferation of Plasmodium falciparum line W2 (AID 1883); conditions: Potency: Plasmodium falciparum W2 proliferation inhibition;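 also: potency is read from the fitted curve at half-maximal effect; parasites grown with compound for 72 h before lysis and staining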
[13] = Validation of Assay for Modulators of Lamin A Splicing (AID 1459; active = well fitted curve in the direction sought with a large enough effect in the signal ratio; the % refers to the signal ratio;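 also: cells exposed to compound for two days before reading; ratio rise marks activators and ratio drop marks inhibitors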)
Method in brief: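 HeLa S3 lamin A-EGFP/DsRed2 stable clone, 600 cells/well, Opti-MEM 2% FBS; compounds by pin tool; 48 hrs, 37 °C/5% CO2; Acumen 488 nm scan, objects 10-100 um; GFP/RFP intensity ratio.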

[14] = qHTS for differential inhibitors of proliferation of Plasmodium falciparum line 7G8 (AID 1815);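 also: parasite growth measured after three days of incubation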
[15] = qHTS for differential inhibitors of proliferation of Plasmodium falciparum line 3D7 (AID 1876);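 also: parasite growth measured after three days of culture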
[16] = qHTS for differential inhibitors of proliferation of Plasmodium falciparum line D10 (AID 1877);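 also: parasites grown with compound for 72 h before DNA staining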
[17] = qHTS for differential inhibitors of proliferation of Plasmodium falciparum line Dd2 (AID 1882); conditions: Potency: Plasmodium falciparum Dd2 proliferation inhibition; also: nearly all actives have a fitted effect of over 65% in size
Method in brief: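 Dd2-infected erythrocytes (0.3% parasitemia, 2.5% hematocrit final) incubated with compound 72 h at 37 C, 5% CO2; lysed with saponin/Triton buffer containing SYBR Green I, incubated overnight in the dark, then read by fluorescence (485/535 nm). Normalized to 0.29 uM artemisinin and DMSO.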

[18] = qHTS for differential inhibitors of proliferation of Plasmodium falciparum line HB3 (AID 1886); conditions: Potency: Plasmodium falciparum HB3 proliferation inhibition;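 also: parasites grown with compound for 72 h before SYBR Green readout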
[19] = qHTS Assay for Modulators of Human Peripheral Myelin Protein 22 (PMP22) Expression/Activity (AID 1967; active = well fitted curve in the direction sought with a large enough effect in the signal ratio; the % refers to the signal ratio)
Method in brief: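 Luminescence ratio of Pmp22 promoter-driven green luciferase to EF-alpha-driven red luciferase, in engineered mouse MSC80 Schwann cells, served as read-out. Compounds were incubated 24h; untreated cells defined 0% Activity; curves were classified by r2, magnitude and activity.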

[20] = measured here: cell count channel max response
[21] = measured here: lipid channel max response

For `Cn1c(=O)c2[nH]cnc2n(C)c1=O`, which outcome [1] is on record?
The outcome was “inactive”.

And the activity change, negative = inhibition ([2]; at 25.7 µM (top of the series))?
The activity change, negative = inhibition was -0.949% (inactive) and -1.67% (inactive).

And the activity change, negative = inhibition ([2]; at 57.5 µM (top of the series))?
Its activity change, negative = inhibition is 8.67% (inactive).

What about the max response [2, 20] of the same compound?
Its max response is -7.33% and -5.65% and 13.2%.

And the max response [2, 21]?
The max response was -6.71% and -6.91% and 31.3%.

And the outcome [3]?
Its outcome is “inactive”.

For `COP(=S)(OC)Oc1ccc(SC)c(C)c1`, which outcome [4] is on record?
The outcome was “inactive”.

What about the outcome [5] of the same compound?
The outcome was “inactive”.

And the Potency [6]?
The Potency was “inactive”.

And the Potency [7]?
The Potency was “inactive”.

What about the activity change, negative = inhibition ([2]; at 57.5 µM (top of the series)) of the same compound?
The activity change, negative = inhibition was 5.63% (inactive).

What about the max response [2, 20] of the same compound?
Its max response is 23%.

And the max response [2, 21]?
Its max response is 29.4%.

For `COc1cc(OC)c(OC)cc1C=O`, which outcome [4] is on record?
The outcome was “inactive”.

What about the outcome [5] of the same compound?
The outcome was “inactive”.

What about the Potency [6] of the same compound?
The Potency was “inactive”.

And the Potency [7]?
Its Potency is “inactive”.

What about the activity change, negative = inhibition ([2]; at 57.5 µM (top of the series)) of the same compound?
The activity change, negative = inhibition was 10.2% (inactive).

What about the max response [2, 20] of the same compound?
The max response was 14.2%.

What about the max response [2, 21] of the same compound?
The max response was 28.2%.

Which activity change, negative = inhibition ([2]; at 25.7 µM (top of the series)) does the source give for `CNC(C)(C)Cc1ccccc1` here?
The activity change, negative = inhibition was -3.38% (inactive).

What about the activity change, negative = inhibition ([2]; at 57.5 µM (top of the series)) of the same compound?
The activity change, negative = inhibition was 12% (inactive).

And the max response [2, 20]?
Its max response is -19% and 14.2%.

What about the max response [2, 21] of the same compound?
Its max response is -21.7% and 31.6%.

Which results are given for `O=C(O)CCCc1ccc(N(CCCl)CCCl)cc1`?
outcome [8]: inactive; Potency [6]: inactive; Potency [7]: 25.1 µM (active); outcome [9]: inactive; outcome [1]: inactive; activity change, negative = inhibition ([2]; at 25.7 µM (top of the series)): 2.25% (inactive); activity change, negative = inhibition ([2]; at 57.5 µM (top of the series)): 2.66% (inactive); max response [2, 20]: -7.28% and 5.28%; max response [2, 21]: -5.54% and 10.7%; Potency [10]: inactive; outcome [3]: inactive; outcome [11]: inactive; Potency [12]: 11.2 µM (active)

For `Cc1ccc(C(=O)c2ccc(CC(=O)O)n2C)cc1`, which activity change, negative = inhibition ([2]; at 25.7 µM (top of the series)) is on record?
Its activity change, negative = inhibition is -1.39% (inactive).

And the max response [2, 20]?
The max response was -5.63%.

And the max response [2, 21]?
The max response was -8.93%.

What does the source list for `CC(C)N(CCC(C(N)=O)(c1ccccc1)c1ccccn1)C(C)C` (centres undefined)?
outcome [13]: inactive; activity change, negative = inhibition ([2]; at 57.5 µM (top of the series)): 4.57% (inactive) and -1.93% (inactive) and 1.94% (inactive); max response [2, 20]: 23.6% and -10.4% and -17.4%; max response [2, 21]: 33.6% and -11% and -15.7%; Potency [10]: inactive; outcome [3]: inactive; outcome [11]: inactive; Potency [14]: inactive; Potency [15]: inactive; Potency [16]: inactive; Potency [17]: inactive; Potency [12]: 8.91 µM (active); Potency [18]: inactive; outcome [19]: inactive
